Rows were chosen to be rich in hits. Some 5.7% of all compounds tested hit in one or more screens of this group.
RORg inh – ROR gamma (mouse) transcription inhibition | P51450 | 310,000 compounds, 5.4% hits | Potency, µM (doses to about 53.6 µM), hits mostly inhibitors | Drosophila S2 Gal4-RORgamma UAS-luciferase reporter, 20 h | AID 2551; also: nearly all actives have a fitted effect of over 60% in size
Target sequence (P51450 whole entry, looked up, the tested form may be a part): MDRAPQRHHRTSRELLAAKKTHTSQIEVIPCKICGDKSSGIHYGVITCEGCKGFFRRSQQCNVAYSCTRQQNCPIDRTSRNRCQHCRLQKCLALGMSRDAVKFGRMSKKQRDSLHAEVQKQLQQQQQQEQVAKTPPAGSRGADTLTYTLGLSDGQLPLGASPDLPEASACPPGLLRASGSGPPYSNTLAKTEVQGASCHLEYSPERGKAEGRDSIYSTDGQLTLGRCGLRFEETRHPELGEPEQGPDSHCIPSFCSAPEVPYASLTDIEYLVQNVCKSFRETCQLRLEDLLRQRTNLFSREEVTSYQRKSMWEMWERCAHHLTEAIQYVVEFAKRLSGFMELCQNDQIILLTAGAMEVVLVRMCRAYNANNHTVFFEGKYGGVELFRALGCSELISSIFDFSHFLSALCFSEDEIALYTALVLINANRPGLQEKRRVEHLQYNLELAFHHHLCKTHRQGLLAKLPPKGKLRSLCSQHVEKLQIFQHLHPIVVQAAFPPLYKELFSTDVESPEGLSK
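Stable Schneider cell line, Gal4 DNA-binding domain fused to ROR gamma, UAS-luciferase. Cmpd 1 hr RT → CuSO4 700 uM final → 20 hr RT → luciferase reagent 10 min → luminescence.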
B2AR arrestin – agonists driving beta-arrestin recruitment to human beta2-adrenergic receptor; P07550; beta-arrestin recruitment to beta2AR, cell-based reporter; Potency, µM (highest dose often 46.1 µM), most hits filed as activators; 330,000 compounds, 0.02% hits; AID 492947; also: nearly all actives have a fitted effect of over 65% in size
Gal4-VP16 FLuc – Gal4-VP16 reporter inhibition counter-screen | Drosophila S2 Gal4-VP16 UAS-luciferase, luminescence, 20 h | Potency, µM (titrated, usually from 53.6 µM), usual class: inhibitors | 310,000 compounds, 3.5% hits;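 also: Gal4-VP16 expression switched on by copper sulfate through the metallothionein promoter; nearly all actives have a fitted effect of over 50% in size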
NPSR antag – neuropeptide S receptor (human) antagonism, cAMP. CHO-NPSR cells, cAMP TR-FRET, antagonist mode. Q6W5P4. Potency, µM (titrated, usually from 38.3 µM), hits mostly inhibitors. AID 1461. 220,000 compounds, 1% hits; also: nearly all actives have a fitted effect of over 50% in size
Hits are given with their value; i = inactive; ? = inconclusive; nt = no result shown; [ ] = remark or other dose. Calls follow the shape of the dose curve; as a rule, active = well fitted curve in the direction sought with a large enough effect; inconclusive = small, poorly fitted or top-dose-only effect, or another doubt; inactive = no such curve, though single readings can be large; an effect the other way counts as inactive or inconclusive.

SMILES	RORg inh	B2AR arrestin	Gal4-VP16 FLuc	NPSR antag
O=C(NC(=S)Nc1ccc(N2CCOCC2)cc1)c1ccccc1	8.9µM	i	?	i
O=c1oc2c(CN3CCOCC3)c(O)c(Cl)cc2c2c1CCCC2	11µM	i	i	i
COC(=O)N/N=C\c1cc(Br)ccc1OCc1ccccc1	?	i	i	i
Cc1ccc(OC2C(O)COC2/C=C/C#Cc2ccc(C(C)(C)C)cc2)cc1 (stereo not given)	i[10 µM]	nt	i[10 µM]	nt
CSC1=C(C#N)C(c2ccccc2)C(C(C)=O)=C(C)N1 (stereo not given)	i	i	i	i
Cc1ccc(C(=O)NC(=S)N(C)C2CCCCC2)cc1	2.24µM	i	3.16µM	nt
CN1[C@@H]2CC[C@@H]1CC(OC(=O)[C@H](CO)c1ccccc1)C2 (stereo not given in full)	i	nt	i	nt
CCOC(=O)N1CCN(C(=S)NC(=O)c2nn(C)cc2Br)CC1	17.8µM	i	?	i
Cc1cc(Nc2ccccc2)c2c([N+](=O)[O-])ccc(C)c2n1	?	i	35.5µM	i
O=C(c1ccccc1F)N(Cc1nc2ccccc2c(=O)[nH]1)C1CCCC1	2.82µM	i	7.94µM	i
Cc1nc2ccccc2n1CSc1ccccc1	14.1µM	i	i	i
CC(C)=CCC/C(C)=C/CO/N=C1/C[C@@H](O)[C@@H](O)[C@@H]2[C@@H]3C(=O)N(Cc4ccccc4)C(=O)[C@H]3CC[C@@H]12	i[10 µM]	nt	i[10 µM]	nt
COc1ccc(NS(=O)(=O)c2ccc(NC(=S)NC(=O)/C=C/c3ccccc3)cc2)nn1	?	i	?	7.9µM
O=[N+]([O-])c1ccc(-c2cnc(SCc3ccccc3Cl)[nH]2)cc1	?	i	i	i
CCCCNC(=O)C(=O)NC(C)CCc1ccccc1 (stereo not given)	i	i	i	i
O=C(NC1=NCCS1)C1CC2CCC1C2 (stereo not given)	?	i	i	i
COc1ccc(N=Nc2ccc3ccccc3c2)c(O)c1	i[1.91 µM]	i	?	nt
COc1ccc(-c2nc(CS(=O)(=O)CC(=O)NCc3ccccc3OC)c(C)o2)cc1	i	i	i	nt
O=C(C[n+]1ccc(C(=O)NCc2ccccc2)cc1)c1ccc(Cl)cc1	i	i	i	nt
O=C(C#Cc1ccccc1)c1cccc([N+](=O)[O-])c1	5.62µM	i	6.31µM	?
O=C(N/N=C/c1ccc(F)cc1)c1ccc(Br)cc1	?	i	i	i
Cc1ccc(NC2=CC(=O)C(=O)c3ccccc32)c(C)c1	nt	i	nt	nt
CCn1c2ccc(C)cc2c2nnc(NN)nc21	1.58µM	i	i	i
C(=C\c1nc(-c2cccnc2)no1)/c1ccccc1	4.47µM	i	?	i
C=C(C)Cn1c(SCC)nc2ccccc2c1=O	i	i	i	i
SMILES	RORg inh	B2AR arrestin	Gal4-VP16 FLuc	NPSR antag
CCCCN1CNC(=S)N(c2ccc(C(=O)OCC)cc2)C1	?	i	i	i
N#Cc1c2c(c(-c3ccccc3Cl)[nH]c1=S)CCCC2	15.8µM	i	15.8µM	?
CN(C(=O)c1cc2ccccc2o1)c1c(N)n(Cc2ccccc2)c(=O)[nH]c1=O	nt	i	nt	nt
CC(C1CC1)N(Cc1ccccc1)C(=S)Nc1ccccc1 (stereo not given)	11µM	i	?	i
COc1ccc(/C=C/C(=O)Nc2ccccc2)cc1OC	i	i	i	i
c1ccc2sc(Nc3nc4cc5c(cc4s3)OCO5)nc2c1	i	i	i	i
O=C(N/N=C/c1ccc(-c2cccc([N+](=O)[O-])c2)o1)c1ccccc1O	3.2µM	i	2.2µM	i
Cc1cc2sc3ccccc3c(=O)c2c(C)c1O	i	i	i	i
O=C1CCC[C@@H]2CC(NCc3ccc(Cl)c(Cl)c3)C[C@@H]3CCN1[C@H]23 (stereo not given in full)	i	nt	i	nt
COc1cccc(NC(=O)C/C(C)=N/NC(=O)c2ccccc2Cl)c1	?	i	i	i
Cc1cc(Nc2ccccc2)n2nc(C)c(-c3ccccc3)c2n1	i	i	i	?
COc1ccc([C@]23Cc4ccccc4C(O2)c2c(cc(C)n(Cc4ccccc4)c2=O)O3)cc1	i[10 µM]	i[9.22 µM]	?	nt
O=C(Nc1ccc(NC(=O)c2ccc(Cl)cc2Cl)cc1)c1cccs1	i	i	i	nt
COc1cccc(/C=C2\SC(=S)N(CCCC(=O)NC3=NCCS3)C2=O)c1	0.562µM	i	0.708µM	nt
COc1cc(NC(=S)NCCc2ccccc2)c(OC)cc1NC(=O)CC(C)C	10µM	i	?	i
COc1ccc(OC)c(NC(=S)NCc2ccc(S(N)(=O)=O)cc2)c1	i	i	i	i
CCOC(=O)c1cnc2c(-c3ccccc3)cnn2c1N	1.58µM	i	11.2µM	i
NCCC[C@@H](CC(=O)N[C@@H]1CCCC[C@H]1C(=O)N[C@H](CC(=O)N[C@@H](CCC(=O)O)CC(=O)O)Cc1c[nH]c2ccccc12)NC(=O)C[C@H](Cc1c[nH]c2ccccc12)NC(=O)[C@@H]1CNCC[C@H]1N	i	nt	i	nt
C(#Cc1ccccc1)C[N+]1(CC#Cc2cccc3ccccc23)CCCC1	i	i	16µM	i
COc1ccc(NC(=O)C/C(C)=N/NC(=O)c2ccccn2)c(OC)c1	i	i	i	nt
COc1ccc(NC(=O)N2CCCC(C(=O)NCCc3ccccc3)C2)cc1 (stereo not given)	i	i	i	nt
O=c1c(-c2cc(F)cc(F)c2)nc2cnc(N3CCOCC3)nc2n1C1CC1	i	nt	i	nt
Fc1ccccc1-c1nc(-c2ccccc2)oc1NC1CCCCC1	i	nt	i	nt
COC(=O)C1=C(C)N(Cc2ccccc2)C2=C(C(=O)c3ccccc3)C(c3ccccc3)[C@@](O)(C(=O)OC)C(=O)N2C1c1ccccc1 (stereo not given in full)	i[10 µM]	nt	i[10 µM]	nt
CCn1c(C)nc2cc(NC(=O)Nc3cccc(C(C)=O)c3)ccc21	15.8µM	i	14.1µM	nt
SMILES	RORg inh	B2AR arrestin	Gal4-VP16 FLuc	NPSR antag
CCC(=O)N1CCN(c2ccnc3cc(Cl)ccc23)CC1	i	i	i	i
COc1ccc(S(=O)(=O)N2CCCCC2)cc1NS(=O)(=O)c1ccccc1	nt	i	nt	nt
COc1ccc(NC(=S)N2CCN(C(c3ccccc3)c3ccccc3)CC2)c(OC)c1	5.01µM	i	?	i
COc1ccc(/C(C)=N/Nc2ncc(Cl)cc2Cl)c(O)c1	0.112µM	i	0.794µM	i
CCn1c(=O)c2c(n3c(=S)[nH]nc13)-c1ccccc1CC21CCCCC1	2.8µM	i	i	i
Cc1c(N)cccc1-c1nc2ccccc2[nH]1	11µM	i	?	i
COc1ccc(OC)c2[nH]c(=O)c(CCNC(=S)NC(C)(C)C)cc12	4.5µM	i	11µM	i
COc1ccc(NC(=S)NCc2ccc(S(N)(=O)=O)cc2)c(OC)c1	i	i	i	i
COC(=O)C1=C(C(=O)OC)SC2(S1)C(C(=O)OC)=C(C(=O)OC)SC1=C2c2cc(C)cc(C)c2NC1(C)C	13µM	nt	i	?
O=S1(=O)N=C(Nc2nncs2)c2ccccc21	?	i	10µM	i
N#CCCn1cc(/C=N/NC(N)=S)c(-c2ccc(-c3ccccc3)cc2)n1	1.1µM	i	3.2µM	i
COc1ccc(C)c2sc(NC(=O)c3cccc(N4C(=O)CCC4=O)c3)nc12	i	i	i	nt
C=CCn1c(C)c(C(C)=O)c(N2CCN(C(c3ccccc3)c3ccccc3)CC2)nc1=S	18µM	i	?	i
